Rows were chosen to be rich in hits. Some 3.6% of all compounds tested hit in one or more screens of this group.
AmpC no deterg: inhibitors of E. coli AmpC beta-lactamase without detergent; AmpC nitrocefin hydrolysis, absorbance 480 nm, 0.0001% Triton; Potency, µM (series often up to 57.1 µM), without a hit: top-dose activity change, negative = inhibition, hits mostly inhibitors; 330,000 tested, 0.52% active; AID 485341;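 further: plate controls were no compound for no effect and no enzyme for full effect; nearly all actives have a fitted effect of over 20% in size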
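AmpC (5.3 nM in the dispensed reagent) in 20 mM phosphate pH 7.0 with 0.01% (detergent screen) or 0.0001% Triton X-100 was preincubated with compounds for 15 min at room temperature. Nitrocefin was then added from an 800 uM solution, and hydrolysis was followed at 480 nm.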
AmpC inh detg: inhibitors of E. coli AmpC beta-lactamase with detergent. AID 485294. 370,000 tested, 0.041% active. P00811. Potency, µM (doses to about 114 µM), for inactives: top-dose activity change, negative = inhibition, usual class: inhibitors. AmpC hydrolysis of nitrocefin, absorbance 480 nm, 0.01% Triton;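 further: 0% = no-compound wells and -100% = no-enzyme wells; nearly all actives have a fitted effect of over 25% in size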
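20 mM phosphate pH 7.0 + 0.01% (detergent screen) or 0.0001% Triton X-100; 5.3 nM AmpC reagent; cpd preinc 15 min RT; nitrocefin (800 uM stock) to start; A480 q20 s × 4 min; Activity was normalised to no-enzyme and no-compound control wells.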
Sm TGR block: S. mansoni TGR enzyme inhibition. 360,000 tested, 3% active. purified TGR, DTNB reduction, TNB absorbance 405 nm. Potency, µM (highest dose often 114 µM), without a hit: at the highest dose activity change, negative = inhibition, usual class: inhibitors. Q962Y6; further: nearly all actives have a fitted effect of over 60% in size
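TGR 20 nM + NADPH 100 uM (dispensed conc.), cpd preinc 15 min RT; start with NADPH (500 uM addition) then DTNB (15 mM addition). Kinetic TNB absorbance, 405 nm filter. Four-parameter Hill fit across titration.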
Giardia FBPA inh: Giardia lamblia aldolase inhibition; Potency, µM (titrated, usually from 59.6 µM), for inactives: top-dose activity, negative = inhibition, hits mostly inhibitors; purified Giardia FBPA; 290,000 tested, 0.71% active; further: nearly all actives have a fitted effect of over 55% in size
Target sequence (A8B2U2 whole entry, looked up): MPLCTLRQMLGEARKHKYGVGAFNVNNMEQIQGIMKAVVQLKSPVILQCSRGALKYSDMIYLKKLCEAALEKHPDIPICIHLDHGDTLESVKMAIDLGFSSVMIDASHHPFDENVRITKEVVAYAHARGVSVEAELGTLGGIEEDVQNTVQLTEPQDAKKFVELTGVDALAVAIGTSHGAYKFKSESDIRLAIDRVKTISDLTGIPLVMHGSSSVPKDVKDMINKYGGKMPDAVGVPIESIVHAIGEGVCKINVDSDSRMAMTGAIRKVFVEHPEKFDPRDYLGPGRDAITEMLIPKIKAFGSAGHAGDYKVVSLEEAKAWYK
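Giardia FBPA (40 nM reagent) was preincubated 10 min at RT with compound (up to 57.5 uM final), then substrate plus GAPDH/TPI/NAD/arsenate coupling system with diaphorase/resazurin was added; resorufin fluorescence (525/598 nm) was read after 20 min.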
* hit, by the source's call. The call rests on the fitted dose curve; in most records, active means well fitted curve in the direction sought with a large enough effect; inconclusive means small, poorly fitted or top-dose-only effect, or another doubt; inactive means no such curve, though single readings can be large; an effect the other way counts as inactive or inconclusive. Unless noted, on the % scale 0 is the no-effect control and ±100 the full control effect; potency means the concentration at half of the fitted maximal effect.

For O=C(Cn1nc(-c2ccco2)ccc1=O)Nc1cc(C(F)(F)F)ccc1Cl the results were AmpC no deterg -12%, AmpC inh detg 2% and Sm TGR block 50µM*.
`Cc1ncc(CO)c2c1Oc1nc(-c3ccc(Cl)cc3)nc(SCC(=O)N3CCCCC3)c1C2` gave AmpC inh detg 16% and Sm TGR block 40µM*.
For OCC1(Cc2ccccc2)CCN(Cc2ccc(-c3ccco3)cc2)CC1 the results were AmpC no deterg 93%, AmpC inh detg 5%, Sm TGR block 32µM* and Giardia FBPA inh 0%.
`COc1cc(C2Oc3ccccc3C=C2[N+](=O)[O-])cc(OC)c1OC` (stereo not given) gave AmpC no deterg 13%, AmpC inh detg -8%, Sm TGR block 32µM* and Giardia FBPA inh -22%.
Screening CS(=O)(=O)N(CC(=O)N1CCN(Cc2ccccc2)CC1)c1ccccc1Br returned AmpC no deterg 88%, AmpC inh detg -19%, Sm TGR block 0% and Giardia FBPA inh 2%.
For C/C=C\C=C\C(=O)N1CC2(CC(c3cccc(NC(=O)CC)c3)=NO2)C[C@H]1C(N)=O (stereo not given in full) the results were AmpC no deterg 42%, AmpC inh detg 1%, Sm TGR block 2.5µM* and Giardia FBPA inh -12%.
COc1ccccc1S(=O)(=O)Cc1ccc(C(=O)NC2CCCCC2)o1 was read as AmpC no deterg -1%, AmpC inh detg -2%, Sm TGR block 40µM* and Giardia FBPA inh 0%.
COc1cc(NC(=O)c2cccc(NC3=NC4CS(=O)(=O)CC4S3)c2)cc(OC)c1OC (stereo not given) was read as AmpC no deterg -11%, AmpC inh detg 0%, Sm TGR block 7% and Giardia FBPA inh -20%.
Cc1cc(C(=O)OCC(=O)N2CC(C)CC(C)C2)c(C)o1 (stereo not given) was read as AmpC no deterg 34%, AmpC inh detg -10%, Sm TGR block 25µM* and Giardia FBPA inh -3%.
For COc1cccc([C@@H]2Oc3ccc(Br)cc3C[C@H]2OC(=O)N[C@H]2CCCc3ccccc32)c1 the results were Giardia FBPA inh -7%.
Screening O=[N+]([O-])c1ccc2c(c1)nc1n2CCN(CC2CCCO2)C1 (stereo not given) returned AmpC no deterg -9%, AmpC inh detg -5%, Sm TGR block inconclusive and Giardia FBPA inh -1%.
O=C(COc1ccccc1)N(Cc1cccnc1)c1nc2c(F)cccc2s1 was read as AmpC inh detg 3% and Sm TGR block 0%.
`Cc1ccc(-c2ccc(CCC(=O)O)n2Cc2ccco2)cc1` gave AmpC no deterg -49%, AmpC inh detg -1%, Sm TGR block 35µM* and Giardia FBPA inh 14%.
Screening CC(=O)c1cccc(N(CC(=O)N2CCCCC2)S(C)(=O)=O)c1 returned AmpC no deterg -2%, AmpC inh detg -10%, Sm TGR block 1% and Giardia FBPA inh 4%.
Cc1ccc(-c2nnc(SCc3ccc(C#N)cc3)n2Cc2ccco2)cc1 was read as AmpC no deterg -8%, AmpC inh detg -1%, Sm TGR block -3% and Giardia FBPA inh -6%.
O=S(=O)(Nc1ccc2ccccc2n1)c1ccc2c(c1)CCO2 was read as AmpC no deterg -39%, AmpC inh detg -9%, Sm TGR block -7% and Giardia FBPA inh 7%.
`COc1ccc(Cl)cc1C(=O)OCC(=O)Nc1cccnc1Cl` gave AmpC no deterg -2%, AmpC inh detg 8% and Sm TGR block 2%.
CCc1cc(C(c2ccc(F)cc2)N2CCOCC2)c(NC(=O)c2ccccc2)s1 (stereo not given) was read as AmpC no deterg -31%, AmpC inh detg 1% and Sm TGR block 4µM*.
For C=CCn1c(SCC(=O)c2ccc(O)c(O)c2)nnc1-c1cccc(C)c1 the results were AmpC no deterg -25%, AmpC inh detg 0% and Sm TGR block -17%.
O=c1cc(C(F)(F)F)[nH]c(=S)n1-c1ccccc1 was read as AmpC no deterg -9%, AmpC inh detg 6%, Sm TGR block 22µM* and Giardia FBPA inh -19%.
For CN(C)CCNC(=O)c1ccc2c(=O)n(Cc3ccc(Cl)cc3)c(=S)[nH]c2c1 the results were AmpC no deterg -5%, AmpC inh detg 3%, Sm TGR block 45µM* and Giardia FBPA inh 19%.
For O=C(/C=C/c1ccco1)NCCCN1CCN(CCCNC(=O)/C=C/c2ccco2)CC1 the results were AmpC no deterg -3%, AmpC inh detg -3%, Sm TGR block 0% and Giardia FBPA inh 2%.
`O=C(CSCc1ccco1)c1ccc(Cl)s1` gave AmpC no deterg inconclusive, AmpC inh detg inconclusive, Sm TGR block 28µM* and Giardia FBPA inh 0%.
Screening COCCCNC(=O)C(=O)C1C(=O)Nc2ccccc21 (stereo not given) returned AmpC no deterg -14%, AmpC inh detg 4%, Sm TGR block 13% and Giardia FBPA inh -11%.
Screening O=C(NC1CCCCCCC1)c1ccc2c(c1)OCO2 returned AmpC no deterg -12%, AmpC inh detg inconclusive, Sm TGR block -20% and Giardia FBPA inh -13%.
C=CCN=c1scc(-c2ccco2)n1/N=C/c1ccc(O)c(O)c1O was read as AmpC no deterg 4.5µM*, AmpC inh detg 2%, Sm TGR block 0% and Giardia FBPA inh 22µM*.
Screening COC(=O)C1=C(C)NC(=O)NC1c1ccc(-c2ccccc2Cl)o1 (stereo not given) returned AmpC no deterg -25%, AmpC inh detg -10%, Sm TGR block 25µM* and Giardia FBPA inh -2%.
`S=C(Nc1ccccc1)Nc1ccc(Cl)cc1Cl` gave AmpC no deterg -9%, AmpC inh detg 1%, Sm TGR block 25µM* and Giardia FBPA inh inconclusive.
Cc1cccc(C)c1NC(=O)CCCN1CC(C)OC(C)C1 (stereo not given) was read as AmpC no deterg -3%, AmpC inh detg 2%, Sm TGR block 3% and Giardia FBPA inh 6%.
Screening Cc1cc(C)c(S(=O)(=O)Nc2ccc(O)cc2)cc1C returned AmpC no deterg -33%, AmpC inh detg -2%, Sm TGR block -29% and Giardia FBPA inh -3%.
For CC(C)Cn1cnc2c1c(=O)n(CC(=O)NC(=O)NC(C)(C)C)c(=O)n2Cc1ccccc1 the results were AmpC no deterg 66%, AmpC inh detg inconclusive, Sm TGR block 8% and Giardia FBPA inh 4%.
Screening CC1(C)CC(=O)C(C2C3=C(CC(C)(C)CC3=O)Oc3ccccc32)C(=O)C1 (stereo not given) returned AmpC no deterg -15%, AmpC inh detg -2%, Sm TGR block 5µM* and Giardia FBPA inh 2%.
O=C(CN1CCOC1=O)N1CCCC(N2CCN(c3cccc(C(F)(F)F)c3)CC2)C1 (stereo not given) was read as AmpC no deterg 43%, AmpC inh detg -10% and Sm TGR block 40µM*.
For COc1ccc(CNC(=O)C2CCN(S(=O)(=O)N3CCCCC3)CC2)c(OC)c1 the results were AmpC no deterg 26%, AmpC inh detg -12%, Sm TGR block 1% and Giardia FBPA inh 9%.
Screening COc1ccc(Cn2c(O)c(/C=N/NC(=O)c3ccccc3O)c(=O)[nH]c2=O)cc1 returned AmpC no deterg -53%, AmpC inh detg -6%, Sm TGR block inconclusive and Giardia FBPA inh inconclusive.
COc1ccc(/C=C/C(=O)Nc2nc3n(n2)C(c2ccccc2)C=C(c2ccccc2)N3)cc1 (stereo not given) was read as AmpC inh detg 17% and Sm TGR block 0%.

Screening results from PubChem.
